Compound activity (PubChem BioAssay)
Sampled rows, rich in hits. Any-hit rate of the full collection: about 10%.
G9a inh = qHTS Assay for Inhibitors of Histone Lysine Methyltransferase G9a; AID 504332, 2011; Potency, µM (doses to about 102 µM), inactives show at the top dose activity, negative = inhibition, usual class: inhibitors; 8.8% of 350,000 active; Histone-lysine N-methyltransferase EHMT2 (Homo sapiens), Q96KQ7; G9a H3K9 monomethylation, AlphaScreen, 2 h; further: potency means the concentration at half of the fitted maximal effect; on the % scale 0 is the no-effect control and ±100 the full control effect; nearly all actives have a fitted effect of over 75% in size
Target sequence (Q96KQ7 913-1193 limits assumed): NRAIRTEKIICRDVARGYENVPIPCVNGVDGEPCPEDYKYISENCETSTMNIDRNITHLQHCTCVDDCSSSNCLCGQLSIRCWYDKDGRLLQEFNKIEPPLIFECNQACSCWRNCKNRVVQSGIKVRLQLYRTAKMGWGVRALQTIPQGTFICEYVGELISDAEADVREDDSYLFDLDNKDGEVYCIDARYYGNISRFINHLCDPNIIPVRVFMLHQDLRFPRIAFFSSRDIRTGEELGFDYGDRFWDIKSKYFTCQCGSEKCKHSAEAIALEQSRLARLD
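Chemiluminescent proximity detection of H3K9 monomethylation, read after 10 min bead incubation in the dark. Reaction: 20 nM G9a, 500 nM biotin-H3K9 peptide, 20 uM SAM cofactor, 2 h, room temperature, following 15 min enzyme-compound preincubation.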
CtBP-E1A inh = qHTS Assay for Inhibitors of the CtBP/E1A Interaction; CtBP / adenovirus E1A interaction (AlphaScreen); AlphaScreen GST-E1A/His-CtBP binding, 1536-well; active compounds read low; activity change, % (no concentration beside the values); 0.49% of 340,000 active; in the data active means activity change below about -65%; inconclusive means mostly about -30% to -63%; further: on the % scale 0 is the no-effect control and ±100 the full control effect
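GST-E1A and His-tagged CtBP (125 nM each as 5X stock) were preincubated with pin-transferred compound for 2 h at 37 °C in the dark, then glutathione donor and nickel acceptor beads were added for 1 h before AlphaScreen reading.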
BAZ2B block = qHTS Assay for Inhibitors of BAZ2B; 4.4% of 360,000 active; AlphaScreen BAZ2B-H3K14Ac peptide displacement; Potency, µM (series often up to 114 µM), without a hit: at the highest dose activity change, negative = inhibition, usual class: inhibitors; Bromodomain adjacent to zinc finger domain protein 2B (Homo sapiens), Q9UIF8; further: potency means the concentration at half of the fitted maximal effect; on the % scale 0 is the no-effect control and ±100 the full control effect; nearly all actives have a fitted effect of over 60% in size
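Protein-peptide AlphaScreen: BAZ2B 50 nM, b-H3K14Ac 50 nM, 1x PBS pH 7.4 + 0.01% Tween-20. Preincubation 30 min RT; cpd 30 min RT (top 110 uM); beads 20 min RT, light-protected.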
JMJD2A Tudor inh = qHTS Assay for Inhibitors of JMJD2A-Tudor Domain. AlphaScreen JMJD2A-Tudor / H3K4me3 peptide binding. Potency, µM (titrated, usually from 114 µM), without a hit: at the top dose activity change, negative = inhibition, hits mostly inhibitors. Lysine-specific demethylase 4A (Homo sapiens), O75164. 4.4% of 390,000 active. AID 504339, 2011; further: potency means the concentration at half of the fitted maximal effect; on the % scale 0 is the no-effect control and ±100 the full control effect; nearly all actives have a fitted effect of over 50% in size
HP1b binding inh = HTS for Inhibitors of HP1-beta Chromodomain Interactions with Methylated Histone Tails | Chromobox protein homolog 1 (Homo sapiens), P83916 | 0.56% of 390,000 active | AID 540317, 2011 | AlphaScreen HP1-beta / biotin-H3K9me3 peptide binding | Potency, µM (titrated, usually from 114 µM), inactives show top-dose activity change, negative = inhibition, hits mostly inhibitors; further: potency means the concentration at half of the fitted maximal effect; nearly all actives have a fitted effect of over 70% in size
Target sequence (P83916 whole entry, looked up): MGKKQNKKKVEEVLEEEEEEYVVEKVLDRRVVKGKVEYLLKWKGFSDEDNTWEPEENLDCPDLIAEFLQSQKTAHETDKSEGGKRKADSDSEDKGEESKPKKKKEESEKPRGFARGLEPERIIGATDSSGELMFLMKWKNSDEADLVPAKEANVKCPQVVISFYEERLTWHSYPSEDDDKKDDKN
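HP1-beta protein (50 nM final) preincubated 30 min at room temperature with biotinylated H3(1-18)K9me3 peptide (50 nM) in PBS pH 7.4, 0.01% Tween-20, then compound added for 30 min. AlphaScreen streptavidin donor/nickel chelate acceptor beads (10 ug/mL final), 30 min dark, luminescence read.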
Six1-Eya2 inh = qHTS Assay for Inhibitors of the Six1/Eya2 Interaction | activity change, % (concentration not given with the values) | 0.56% of 360,000 active | Homeobox protein SIX1 (Homo sapiens) + Protein phosphatase EYA2 (Homo sapiens), … | AlphaScreen GST-Six1/His-Eya2 binding, biochemical; active compounds read low; in the data active means activity change below about -65%; inconclusive means mostly about -30% to -63%; further: on the % scale 0 is the no-effect control and ±100 the full control effect
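AlphaScreen with GST-Six1 and His-Eya2 (5X mix: 250 nM and 500 nM), glutathione donor and nickel acceptor beads; buffer 50 mM Tris pH 8.0, 300 mM NaCl, 1 mM TCEP; 1 h at 37 C in the dark.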
* marks the source's active call; other numbers are inactive results; [ ] = dose if it differs, or a comment. Unless noted, the call rests on the fitted dose curve; in most records, active means well fitted inhibition curve with a large enough effect; inconclusive means small, poorly fitted or top-dose-only effect; inactive means no such curve, though single readings can be large or run the other way.

For CN1CCN(CC(=O)N/N=C\c2c[nH]c3ccccc23)CC1 the results were G9a inh 16µM* and BAZ2B block -34%.
For COc1ccc(C=CC(=O)c2ccc([N+](=O)[O-])cc2)cc1 the results were CtBP-E1A inh 2, JMJD2A Tudor inh -17%, HP1b binding inh -12% and Six1-Eya2 inh 5.
For Cc1cccc(N=c2c([N+](=O)[O-])nn(-c3ccc(Cl)cc3)n2O)c1 the results were G9a inh 28µM*, CtBP-E1A inh -3, BAZ2B block 10µM*, JMJD2A Tudor inh -9%, HP1b binding inh 3% and Six1-Eya2 inh -1.
For O=c1[nH]c(/C=C/c2ccc([N+](=O)[O-])cc2)c([N+](=O)[O-])c(=O)[nH]1 the results were G9a inh 28µM*, BAZ2B block -4%, JMJD2A Tudor inh -3%, HP1b binding inh 6% and Six1-Eya2 inh -1.
`Cc1cc2ccccn2c1C(=O)c1ccc([N+](=O)[O-])cc1[N+](=O)[O-]` gave G9a inh inconclusive, CtBP-E1A inh -5, BAZ2B block 25µM*, JMJD2A Tudor inh 20µM*, HP1b binding inh 40µM* and Six1-Eya2 inh -9.
O=C1CCCN1CCCNCC(=O)N1c2ccccc2Sc2ccccc21 was read as G9a inh inconclusive, CtBP-E1A inh -10, BAZ2B block 22µM*, JMJD2A Tudor inh 10µM*, HP1b binding inh inconclusive and Six1-Eya2 inh -10.
`CCN(Cc1ccccc1)C(=O)/C=C/c1ccccc1[N+](=O)[O-]` gave G9a inh -47%, CtBP-E1A inh -4, BAZ2B block 89µM*, JMJD2A Tudor inh -21%, HP1b binding inh 40% and Six1-Eya2 inh -5.
`Cn1c(=O)c2nc3ccc(NC(=O)C(F)(F)F)cc3nc2n(C)c1=O` gave G9a inh 5%[59 µM], BAZ2B block -1%, JMJD2A Tudor inh 3% and HP1b binding inh 37%.
Screening O=C(Nc1cc(S(=O)(=O)Nc2ccc(Cl)cc2)ccc1N1CCCCC1)c1ccc(F)cc1 returned G9a inh 10µM*, CtBP-E1A inh -14, BAZ2B block 0%, JMJD2A Tudor inh inconclusive, HP1b binding inh inconclusive and Six1-Eya2 inh -19.
CCCCn1c(N)c(N(CCOC)C(=O)CSCc2c(C)noc2C)c(=O)[nH]c1=O was read as G9a inh -3%, CtBP-E1A inh 2, BAZ2B block -17%, JMJD2A Tudor inh -10%, HP1b binding inh 34% and Six1-Eya2 inh -1.
`CN(CC(=O)Nc1cccc(F)c1)CC(=O)Nc1ccccc1[N+](=O)[O-]` gave G9a inh -45%[59 µM], CtBP-E1A inh 0, BAZ2B block inconclusive, JMJD2A Tudor inh -18%, HP1b binding inh 26% and Six1-Eya2 inh 17.
COc1ccc(NC(=O)c2c(NC(=O)COc3ccccc3)sc3c2CCCCC3)cc1 was read as G9a inh -26%[59 µM], BAZ2B block 13%, JMJD2A Tudor inh -9% and HP1b binding inh 42%.
CN1CCS/C1=C\C=C1/SC(=S)N(CC(=O)O)C1=O was read as G9a inh 40µM*, CtBP-E1A inh -16, BAZ2B block inconclusive, JMJD2A Tudor inh -29%, HP1b binding inh 18% and Six1-Eya2 inh -2.
For CCCNC(=O)c1cc(C2CCCCN2C(=O)c2ccc(NC(C)=O)cc2)on1 (stereo unspecified) the results were CtBP-E1A inh 4 and Six1-Eya2 inh 6.
Screening Cc1cccc(Cn2c(C)c(C)c3cc(C(=O)NCc4ccco4)ccc32)c1 returned G9a inh -48%[59 µM], BAZ2B block -33%, JMJD2A Tudor inh inconclusive and HP1b binding inh -1%.
C/C(CC(=O)Nc1ccc(N(C)C)cc1)=N\NC(=O)c1ccccn1 was read as G9a inh 50µM*, CtBP-E1A inh inconclusive, BAZ2B block 56µM*, JMJD2A Tudor inh inconclusive, HP1b binding inh inconclusive and Six1-Eya2 inh inconclusive.
`COc1ccc(Cc2nnc(N/N=C/c3ccc(Br)cc3)[nH]c2=O)cc1OC` gave CtBP-E1A inh 4, BAZ2B block inconclusive, JMJD2A Tudor inh -20%, HP1b binding inh 56% and Six1-Eya2 inh -1.
Screening O=C(NCc1ccco1)c1ccc2c(c1)N(Cc1ccccc1)C(=O)CS2 returned G9a inh 6%[12.7 µM], CtBP-E1A inh -8, BAZ2B block inconclusive, JMJD2A Tudor inh -31%, HP1b binding inh -12% and Six1-Eya2 inh -5.
`Cc1cc(=O)n(Cc2ccc(Cl)cc2)c2c1c(C)nn2-c1ccccc1` gave G9a inh 45%[59 µM], BAZ2B block 28%, JMJD2A Tudor inh 48% and HP1b binding inh 263%.
For COc1cccc(-c2nn(C)c3sc(C(=O)NCc4ccc(C)o4)cc23)c1 the results were G9a inh inconclusive, CtBP-E1A inh inconclusive, BAZ2B block inconclusive, JMJD2A Tudor inh 50µM*, HP1b binding inh -34% and Six1-Eya2 inh inconclusive.
`Cc1c(NC(=S)NC(=O)c2cccc([N+](=O)[O-])c2)c(=O)n(-c2ccccc2)n1C` gave G9a inh 45µM*, CtBP-E1A inh -11, BAZ2B block -27%, JMJD2A Tudor inh -5%, HP1b binding inh 7% and Six1-Eya2 inh 6.
CC1CCc2nc3ncn(Cc4cccc(F)c4)c(=O)c3cc2C1 (stereo unspecified) was read as G9a inh -1%[59 µM], BAZ2B block -2%, JMJD2A Tudor inh -20% and HP1b binding inh 11%[57 µM].
For CC1CN(c2c3c(nc4ncnn24)CCCC3)CC(C)O1 (stereo unspecified) the results were G9a inh 3.2µM*, CtBP-E1A inh 0, BAZ2B block 2%, JMJD2A Tudor inh -10%, HP1b binding inh 37% and Six1-Eya2 inh 21.
`Clc1ccc(CSc2ncccn2)cc1` gave G9a inh 32%[59 µM], CtBP-E1A inh 14, BAZ2B block 38%, JMJD2A Tudor inh 61%, HP1b binding inh 66% and Six1-Eya2 inh 20.
`CCOc1ccc(C2NC(=O)c3sc(=S)n(-c4ccccc4)c3N2)cc1` (stereo unspecified) gave G9a inh 32µM*, CtBP-E1A inh 1, BAZ2B block inconclusive, JMJD2A Tudor inh -28%, HP1b binding inh 20% and Six1-Eya2 inh -10.
